In the library only some 2.8% were active in any assay of this set; here they are far more common.
KDM5B inh = KDM5B demethylase inhibition. Q9UGL1. KDM5B demethylase, FDH-coupled NADH fluorescence (FDH is formaldehyde dehydrogenase). Potency, µM (highest dose often 57.7 µM), most hits filed as inhibitors. hit rate 2.6% among 220,000; note: potency is the fitted concentration of half-maximal effect; 0% is about no effect; nearly all actives have a fitted effect of over 70% in size
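Inhibition is measured as reduced NADH fluorescence generation from FDH coupling to formaldehyde release. Truncated KDM5BΔAP at 200 nM final acts on H3K4me3 peptide (12.5 µM in substrate mix) in pH 7.5 HEPES buffer with Tween-20, 30 min, room temperature.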
IP6K1 inh = IP6K1 kinase inhibition | activity change, % (series mostly up to about 58 µM) | IP6K1 kinase, ADP-Glo luminescence, 2 h; active compounds read low | AID 1645851 | hit rate 0.81% among 140,000 | Q92551; in the data active = activity change below about -25%; note: % is set by controls: 0 for no effect and ±100 for the full control effect
Target sequence (Q92551 whole entry, looked up): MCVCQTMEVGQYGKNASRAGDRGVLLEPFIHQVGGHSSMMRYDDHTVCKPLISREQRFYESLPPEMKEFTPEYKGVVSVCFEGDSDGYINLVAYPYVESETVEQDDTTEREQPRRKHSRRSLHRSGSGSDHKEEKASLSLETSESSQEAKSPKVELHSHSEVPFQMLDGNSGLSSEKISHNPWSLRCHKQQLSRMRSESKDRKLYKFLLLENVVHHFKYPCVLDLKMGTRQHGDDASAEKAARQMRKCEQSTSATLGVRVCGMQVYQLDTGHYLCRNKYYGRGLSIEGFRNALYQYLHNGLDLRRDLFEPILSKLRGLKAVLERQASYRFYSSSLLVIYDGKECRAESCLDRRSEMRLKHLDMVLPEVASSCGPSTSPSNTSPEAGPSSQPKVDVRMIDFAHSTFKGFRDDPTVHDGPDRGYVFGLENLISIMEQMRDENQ
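ADP-Glo luminescence measures ADP made by human IP6K1 during a 2 h RT reaction with ATP/IP6 (mix at 1.3 mM/130 uM); top library doses 57.5 and 19.1 uM final.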
SNCA expr inh = SNCA gene expression inhibition. HEK-293 SNCA-luciferase knock-in, luminescence, 24 h. Potency, µM (highest dose often 57.2 µM), without a hit: top-dose activity change, negative = inhibition, usual class: inhibitors. hit rate 0.17% among 140,000. AID 1671194;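 note: potency is the fitted concentration of half-maximal effect; plate controls were DMSO cells for no effect and cell-free wells for full effect; nearly all actives have a fitted effect of over 45% in size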
HEK293 viab = counter-screen for SNCA expression inhibitors: cell viability; HEK-293-SNCA-luc viability, GF-AFC fluorescence, 24 h; Potency, µM (highest dose often 57.1 µM), for the others: at the top dose activity change, negative = cytotoxicity, actives largely listed as cytotoxic; hit rate 0.12% among 150,000;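 note: potency is the fitted concentration of half-maximal effect; 0% = DMSO-treated cells and -100% = medium-only wells without cells; nearly all actives have a fitted effect of over 30% in size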
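HEK-293-SNCA-luc cells (1500/well) plated 24 h, then exposed 24 h to a dilution series; GF-AFC added 30 min at 37C, fluorescence 405/540 nm; normalised to medium-only and DMSO wells, Hill fit.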
IP6K1 conf = confirmation of human IP6K1 inhibitors; hit rate 13% among 1,200; shares compounds with IP6K1 inh; recombinant IP6K1 kinase, ADP-Glo luminescence, 2 h; Potency, µM (titrated, usually from 49 µM), without a hit: at the top dose activity change, negative = inhibition, hits mostly inhibitors; note: potency is the fitted concentration of half-maximal effect; % is set by controls: 0 for no effect and ±100 for the full control effect; nearly all actives have a fitted effect of over 65% in size
Active calls of the source: *; [ ] = another dose, or the depositor's remark. Unless noted, calls come from the whole dose curve; as a rule, active = well fitted curve in the direction sought with a large enough effect; inconclusive = small, poorly fitted or top-dose-only effect, or another doubt; inactive = no such curve, though single readings can be large; an effect the other way counts as inactive or inconclusive.

`CN(Cc1ccccc1)C(=O)c1cc(-c2ccc(F)cc2)n[nH]1` gave KDM5B inh inactive.
Screening O=C(CSc1nc2cc(Cl)ccc2s1)Nc1ccc(C(F)(F)F)cc1 returned KDM5B inh inactive.
Screening c1cc(N[C@@H]2CCNC2)nc(-c2cnc3ccc(-c4cn[nH]c4)cn23)c1 returned IP6K1 inh -39*, SNCA expr inh inconclusive, HEK293 viab -40% and IP6K1 conf inconclusive.
For COc1cccc(NC(=O)CC2C(=O)OCCN2Cc2ccccc2)c1 (configuration not stated) the results were KDM5B inh inactive, IP6K1 inh -48*, SNCA expr inh 6%, HEK293 viab 9% and IP6K1 conf -2%.
CCOc1ccc(C2c3c(oc4ccccc4c3=O)C(=O)N2c2nnc(C)s2)cc1OC (configuration not stated) was read as KDM5B inh inactive[11.5 µM], IP6K1 inh -37*, SNCA expr inh 24%, HEK293 viab -3% and IP6K1 conf -10%.
For C=Cc1cc(O)cc2nc(-c3ccc(O)c(F)c3)oc12 the results were IP6K1 inh -28*, HEK293 viab -4% and IP6K1 conf inconclusive.
`COc1cccc(C(=O)N(Cc2cccc(F)c2)C2CCS(=O)(=O)C2)c1` (configuration not stated) gave KDM5B inh inactive, IP6K1 inh 12, SNCA expr inh -6% and HEK293 viab -18%.
`CN(C)C[C@@H]1CN(c2ncccn2)C[C@H]1NC(=O)NCCc1ccccc1` gave KDM5B inh inconclusive, IP6K1 inh 3, SNCA expr inh -23% and HEK293 viab -6%.
`CCCCCC(=O)Nc1nc2c(s1)C[C@@H]1[C@](C)(CO)[C@H](O)CC[C@@]1(C)[C@@H]2CC(=O)N[C@H](C)c1ccccc1` gave KDM5B inh inactive, IP6K1 inh -2, SNCA expr inh 2% and HEK293 viab -20%.
Screening O=C(c1ccccc1F)N1CCn2c(nnc2-c2ccc(Cl)cc2)C1 returned KDM5B inh inactive, IP6K1 inh 7, SNCA expr inh inconclusive and HEK293 viab -2%.
`O=C(c1ccc(-n2cccc2)cc1)N1CCN(S(=O)(=O)c2c(Cl)cccc2Cl)CC1` gave KDM5B inh inactive.
CCCN(CCC)CCNC(=O)c1cc2c(=O)oc3ccc(C)cc3c2s1 was read as KDM5B inh inconclusive, IP6K1 inh -25*, SNCA expr inh -16%, HEK293 viab 17% and IP6K1 conf -4%.
For Brc1ccc(C2=Nn3c(nnc3-c3ccc4c(c3)OCO4)SC2)cc1 the results were KDM5B inh inactive.
`O=C(c1ccc(F)cc1)N1Cc2[nH]cnc2C[C@H]1c1nc(-c2ccc(Cl)cc2)no1` gave KDM5B inh inactive, IP6K1 inh -39*, SNCA expr inh 2%[87.6 µM], HEK293 viab -3%[87.6 µM] and IP6K1 conf inconclusive.
`COc1ccc(Oc2cc(CNS(=O)(=O)N3CCOCC3)ccn2)cc1` gave KDM5B inh inactive.
CCC[C@H](NC(=O)C(C#N)=Cc1cccc(Br)n1)c1ccccc1 was read as SNCA expr inh inconclusive, HEK293 viab inconclusive and IP6K1 conf inconclusive.
Screening O=C(Nc1ccc2oc(-c3ccccc3F)nc2c1)c1ccccc1Cl returned KDM5B inh inconclusive, IP6K1 inh -49*, SNCA expr inh -4%, HEK293 viab -15% and IP6K1 conf inconclusive.
Screening CN(C)Cc1ccc(-c2cc3c(ccn3C)c(C(=O)NCc3cccnc3)n2)cc1 returned KDM5B inh inactive, IP6K1 inh 4, SNCA expr inh 5%[87.6 µM] and HEK293 viab -24%[87.6 µM].
Screening CCc1ccccc1NC(=O)Nc1cccc(-c2ccc(N3CCOCC3)nn2)c1 returned KDM5B inh inactive, IP6K1 inh -26*, SNCA expr inh 59%, HEK293 viab -3% and IP6K1 conf -24%.
COc1ccc(CN2C[C@H]3CN(Cc4cnn(C)c4)CCN3C2=O)cc1 was read as KDM5B inh inconclusive, IP6K1 inh -30*, SNCA expr inh -6%[87.6 µM], HEK293 viab 9%[87.6 µM] and IP6K1 conf inconclusive.
Screening O=C(c1ccc(C(F)(F)F)cc1)N1CCC2(CC1)COc1ccccc1NC2=O returned KDM5B inh inactive, IP6K1 inh 8, SNCA expr inh 8% and HEK293 viab -2%.
